Screening data deposited in PubChem BioAssay by National Center for Advancing Translational Sciences (NCATS).
Rab9 promoter act – qHTS Assay for Rab9 Promoter Activators. 2.8% of 320,000 active. Huh7 Rab9 promoter-luciferase reporter, luminescence, 24 h. Potency, µM (top dose mostly 9.22 µM), actives largely listed as activators; note: nearly all actives have a fitted effect of over 60% in size
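Luminescence from Amplite-detected luciferase (10 minutes, ambient) reports Rab9 promoter activation. Before that, stable Rab9-luciferase Huh7 cells (1500/well, reduced-serum OP-MEM I plus 10% FBS) were exposed to compound for 24 hours at 37C.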
FLuc modulator – qHTS profiling assay for firefly luciferase inhibitor/activator using purifed enzyme and Km concentrations of substrates (counterscreen for miR-21 project). AID 588342, 2011. purified FLuc, Km substrates, luminescence inhibition. Potency, µM (series often up to 57.5 µM), usual class: inhibitors. 6.9% of 360,000 active; note: nearly all actives have a fitted effect of over 55% in size
Target sequence (P08659 whole entry, looked up): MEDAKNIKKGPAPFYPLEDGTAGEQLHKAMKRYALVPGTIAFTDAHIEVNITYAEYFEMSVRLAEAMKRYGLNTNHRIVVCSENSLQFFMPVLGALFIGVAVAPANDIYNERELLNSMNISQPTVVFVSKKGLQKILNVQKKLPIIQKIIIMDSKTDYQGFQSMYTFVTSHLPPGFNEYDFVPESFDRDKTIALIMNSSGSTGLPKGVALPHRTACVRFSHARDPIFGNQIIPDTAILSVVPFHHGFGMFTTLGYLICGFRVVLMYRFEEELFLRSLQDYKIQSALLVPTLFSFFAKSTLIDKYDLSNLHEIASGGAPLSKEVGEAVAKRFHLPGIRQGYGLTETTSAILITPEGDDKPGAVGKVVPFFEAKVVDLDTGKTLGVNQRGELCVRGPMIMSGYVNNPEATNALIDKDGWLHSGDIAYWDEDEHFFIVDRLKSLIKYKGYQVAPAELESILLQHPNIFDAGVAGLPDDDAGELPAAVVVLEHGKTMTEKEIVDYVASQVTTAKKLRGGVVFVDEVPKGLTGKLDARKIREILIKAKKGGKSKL
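Purified P. pyralis luciferase, 10 nM final, with Km-level 10 uM D-luciferin and 10 uM ATP in 50 mM Tris acetate pH 7.5, 10 mM Mg acetate, 0.01% Tween-20, 0.05% BSA; 6-point qHTS titration about 60 µM downward; luminescence read.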
NPC1 prom act – qHTS Assay for NPC1 Promoter Activators | Huh7 NPC1 promoter luciferase reporter, 24 h | Potency, µM (top dose mostly 9.22 µM), hits mostly activators | AID 485313, 2010 | 2.4% of 320,000 active; note: nearly all actives have a fitted effect of over 60% in size
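Luciferase expression driven by the NPC1 promoter was measured in stably transfected Huh7 cells after a 24 h compound incubation, using a luciferase reagent and a luminescence read.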
SMN2 splice up – qHTS Assay for Enhancers of SMN2 Splice Variant Expression; 2.8% of 210,000 active; AID 1458, 2008; HEK293 SMN2-luciferase splicing reporter, luminescence, 30-36 h; Potency, µM (titrated, usually from 46.1 µM), most hits filed as activators; note: nearly all actives have a fitted effect of over 55% in size
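HEK293 cells carry an SMN2 […]–luciferase reporter in which exon 7 inclusion puts luciferase in frame. Cells were plated 10-12 h before compound addition, then incubated 30-36 h at 37C. ONE-Glo luminescence was read; sodium butyrate at 4.5 mM final served as control.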
ELG1 DNA repair – qHTS screen for small molecules that inhibit ELG1-dependent DNA repair in human embryonic kidney (HEK293T) cells expressing luciferase-tagged ELG1; HEK293T ELG1-luciferase reporter, luminescence, 16 h; DNA damage induced by 5-fluorouridine; Potency, µM (series often up to 46.1 µM), most hits filed as inhibitors; 2.3% of 330,000 active; note: nearly all actives have a fitted effect of over 55% in size
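In this reporter screen, reduction of luminescence relative to DMSO vehicle indicated activity. Compounds and 5-fluorouridine were added together to 2,000 cells per well, incubated for 16 hr at 37 °C, then developed with ONE-Glo.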
ELG1 genotoxic – qHTS screen for small molecules that induce genotoxicity in human embryonic kidney (HEK293T) cells expressing luciferase-tagged ELG1 | Potency, µM (doses to about 46 µM), most hits filed as activators | 1.3% of 330,000 active | HEK293T ELG1-luciferase reporter, luminescence, 16 h; note: nearly all actives have a fitted effect of over 60% in size
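Luminescence read-out: rising ELG1-luciferase signal, reflecting elevated ELG1 protein under genetic stress, flags genotoxic compounds. Cells were treated for 16 hr at 37 °C before ONE-Glo detection.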
Numbers stand for hits; n = inactive; u = inconclusive; x = no result shown; ! = a repeat was not active; [ ] = dose if it differs, or a comment. Shown are actives, neighbours in structure and some others; about 9.4% of the full set was active somewhere. Calls come from the whole dose curve; as a rule, active = well fitted curve in the direction sought with a large enough effect; inconclusive = small, poorly fitted or top-dose-only effect, or another doubt; inactive = no such curve, though single readings can be large; an effect the other way counts as inactive or inconclusive.

SMILES	Rab9 promoter act	FLuc modulator	NPC1 prom act	SMN2 splice up	ELG1 DNA repair	ELG1 genotoxic
CCCNC(=O)C1CCC(Cn2c(=O)c3sccc3n(CC(=O)NCc3cccc(OC)c3OC)c2=O)CC1 (stereo not drawn)	x	n	x	n	x	x
CCOC(=O)c1c(-c2ccc(-c3ccccc3)cc2)csc1NC(=O)c1cccc(N2C(=O)CCC2=O)c1	n	n	n	n	7.3µM	n
CC(C)NC(=O)c1sc(=S)n2c1[nH]c(=O)c1ccc(C(=O)NCCc3ccc(Cl)cc3)cc12	n	u	n	x	n	n
Cn1ncc2c(O/N=C(\N)c3ccc(C(C)(C)C)cc3)ncnc21	n	15µM	n	x	u	n
CC(=O)Nc1ccc(NC(=O)c2cc(-c3cc(C)cc(C)c3O)n[nH]2)cc1	n	3.4µM	n	x	23µM	n
CCOc1ccc(-c2cccc(NC(=O)c3ccco3)c2)nn1	n	21µM	n	x	n	n
O=C(Cn1c(=O)n(-c2ccc(Cl)cc2)c(=O)c2c3c(sc21)CCCCC3)Nc1cccc(Cl)c1	x	n	x	n	x	x
O=C1S/C(=C/c2ccccc2F)C(=O)N1CCN=C1NS(=O)(=O)c2ccccc21	n	n	n	n[1.84 µM]	u	n
Cc1ccc(OCCn2nc3ccccc3n2)c(C)c1	n	u	n	n	u	18.4µM
CC1=CC(=C(C#N)c2nc3ccccc3s2)C=C(C)N1c1ccc(F)cc1	n	3.4µM	n	u	u	n
CCOc1ccc2nc(N3CCCC(C(=O)NCCCN4CC(C)CC(C)C4)C3)sc2c1 (stereo not drawn)	0.89µM	u	n	x	u	n[9.26 µM]
CCc1c(C)sc(NC(=O)c2cc(C(C)C)on2)c1C#N	n	u	n	n	u	n
O=C(COC(=O)CNC(=O)c1sc2ccccc2c1Cl)NC1CCS(=O)(=O)C1 (stereo not drawn)	n	17µM	n	x	n	n
COc1cc(/C=N/NC(=O)c2cc3ccccc3[nH]2)ccc1O	n	17µM	n	x	n	n
Cc1ccc2nc(CN3CCN(S(=O)(=O)c4ccc(F)cc4)CC3)oc2c1	x	n	x	x	x	x
COc1ccc(/C=N/NC(=O)c2cccc(COCC(F)(F)C(F)F)c2)cc1	n	5.4µM	n	n	n	n
Cc1ccc(-c2cn3cccc(C)c3n2)cc1NS(=O)(=O)c1ccccc1	x	17µM	x	n	x	x
Cc1ccc2nc(NC(=O)c3ccccn3)sc2c1	u	0.169µM	u	x	u	0.164µM
COc1ccc2cc3c(N)nn(C(=O)Cc4ccc(Cl)cc4)c3nc2c1	n	n	n	n	u	n
C[C@H](CO)N1C[C@H](C)[C@@H](CN(C)S(=O)(=O)c2cccs2)Oc2c(NC(=O)CCC(F)(F)F)cccc2C1=O	x	x	x	x	n	n
CCOC(=O)c1cccc(NC(=O)c2cc3c(=O)n(C)c4ccccc4c3n2C)c1	x	n	x	n	x	x
CN(C(=O)c1cnccn1)c1nnc(-c2cnccn2)s1	n	u	n	n	n	n
CCc1ccc2[nH]c(=O)c(CN(CC3CCCO3)C(=S)NCc3ccco3)cc2c1 (stereo not drawn)	n	n	n	x	18.3µM	n
COc1ccc(CCNc2nc(N3CCCCC3)nc(N3CCCCC3)n2)cc1OC	n	n	n	n	20.6µM	n
N#C/C(=C\c1ccc(-c2ccc(Cl)c(C(=O)O)c2)o1)c1nc2ccccc2[nH]1	n	6µM	n	n	x	x
SMILES	Rab9 promoter act	FLuc modulator	NPC1 prom act	SMN2 splice up	ELG1 DNA repair	ELG1 genotoxic
COc1cc(OC)cc(C(=O)Nc2cccc(-c3ccc4nncn4n3)c2)c1	n	n	n	n	n	n
O=C(CCCOc1ccccc1)N1CCc2ccccc2C1	n	24µM	n	13µM	u	21µM
CCOC(=O)C1=C(C)NC(C)=C(C(=O)OCC)C1C(=O)OCC(=O)N1c2ccccc2CC1C (stereo not drawn)	n	n	n	n	23µM	n
O=C(Nc1nc2c(F)cc(F)cc2s1)c1ccccn1	0.1µM	0.675µM	0.112µM	2.82µM	u	9.2µM
Cn1cc(/C=C2\SC(=O)N(c3ccccc3)C2=O)c2ccccc21	4µM	n	3.5µM	u	u	u
Cc1cc(C)c(C#N)c(OCC(=O)c2ccc(Br)cc2)n1	n	n	n	n	n	n
CCn1c(SCC(=O)Nc2cccc(NC(=O)c3cccs3)c2)nnc1-c1ccncc1	n	u	n	x	18µM	n
CCOc1ccccc1CNc1ncnc2onc(-c3ccc(F)cc3)c12	x	n	x	x	x	x
Cn1c(=O)n(Cc2ccccc2)c(=O)c2c1nc1n2CCCN1CCc1ccccc1	n	n	n	n	23µM	n
CCN(c1ccccc1)S(=O)(=O)c1nnc(NC(=O)c2ccccc2OC)s1	n	1.7µM!	n	x	u	n
CCn1nc(C(=O)OCC(=O)c2c[nH]c3ccccc23)c2ccccc2c1=O	n	23.9µM	n	n	u	n
CC1CCN(c2nc(-c3cccnc3)nc3scc(-c4ccccc4)c23)CC1	n	n	n	n	n	n
O=C1C=C(c2cccc3c2Oc2ccccc2S3)C[C@@H](c2ccc(Cl)cc2)C1	n	n	n	x	20.6µM	n
COc1ccc(-n2nc(C(=O)NCC(=O)N3CCCC3)c3ccccc3c2=O)c(OC)c1	n	13.5µM	n	x	n	n
Nc1nnc(-c2ccccc2F)s1	n	u	n	x	u	n
O=[N+]([O-])c1ccc(N2CCOCC2)cc1NC(c1ccccc1)c1ccccc1	n	n	n	n	n	n
Cc1ccccc1-n1nc(CSc2nc3ccccc3[nH]2)c(-c2ccccc2)c1N	n	n	n	x	u	n
CCOC(=O)N1CCC(NC(=O)CS(=O)(=O)Cc2nc(-c3cccc(Cl)c3)oc2C)CC1	n	n	n	x	14.6µM	n
Cc1cc2oc(=O)cc(C)c2c2occ(-c3ccc(Cl)cc3)c12	x	n	x	n	x	x
CCN(Cc1ccccc1)S(=O)(=O)c1ccc(-c2coc(C)n2)cc1	x	n	x	x	x	x
C#CCSc1nc(-c2cccs2)ccc1C#N	n	n	n	n	n	n
COc1cc2c(cc1OC)C(Cc1ccc(O)cc1)NCC2 (stereo not drawn)	n	n	n	n	n	n
Cc1ccc2nc(-c3ccc(N4CCOCC4)cc3)c(Nc3ccccc3C)n2c1	x	1.9µM	x	u	x	x
C/C(=N\NC(=O)c1c(Cl)c(C)nn1C)c1cccc(NC(=O)C2CCCC2)c1	n	17µM	n	x	u	n
CCOC(=O)c1cccnc1SCC(=O)Nc1ccc(C)cc1C	x	n	x	x	x	x
COc1ccc(Cn2c(=O)n(Cc3ccco3)c(=N)c3c4c(sc32)COC(C)(C)C4)cc1	n	n	n	n	7.31µM	n
COc1cccc(N/C(C)=C/C(=O)c2ccc(Br)cc2)c1	u	5.4µM	u	18µM	u	u
CN(C)S(=O)(=O)c1ccc(C(=O)Nc2cccc(S(=O)(=O)NC3=NCCC3)c2)cc1	n	n	n	x	n	n
